Assay outcomes deposited in PubChem by The Scripps Research Institute Molecular Screening Center.
hcDAF-12 act = H. contortus DAF-12 activation, primary screen; activation, % at 6.8 µM; HEK293 hcDAF-12 lit1-tk-luc reporter, luminescence; 0% DMSO, 100% Δ7-dafachronic acid; actives 1.4% (n = 370,000); AID 652067;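 active means activation above the mean of all tested compounds plus 3 SD, cut at about 5.5% in these data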;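 further: 100% = response to 3 µM Δ7-dafachronic acid high control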
DAX1 inh-1 = blocks DAX1 repression of SF-1 activated StAR promoter; HEK293T StAR-luciferase reporter, SF-1/DAX-1 repression relief; inhibition, % at 6.8 µM; actives 1.1% (n = 370,000); AID 652010;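 active means inhibition above the mean over all tested compounds plus 3 SD, cut at about 3.6% in these data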;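 further: 0% = DAX-1 cells with DMSO and 100% = cells lacking DAX-1 with DMSO; higher inhibition means more luminescence from relief of DAX-1 repression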
GAA850 FXN act = activators of GAA850 frataxin (FXN) promoter | activation, % at 6 µM | actives 0.56% (n = 360,000) | HEK293 lucGAA850 FXN promoter luciferase reporter, 24 h; percent of 10 µM SAHA response;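 active means activation above the average of all compounds screened plus 3 SD, cutoff fixed separately per campaign, cut at about 7.5% in these data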;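 further: 0% = DMSO wells and 100% = 10 µM SAHA wells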
ssDAF12 agonist = activators of S. stercoralis DAF-12 nuclear receptor; HEK293 ssDAF-12/GRIP1 lit1-tk-luc reporter, luminescence; % of 3 µM dafachronic acid response; activation, % at 6.8 µM; actives 1% (n = 370,000);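 active means activation above the mean over all tested compounds plus 3 SD, cut at about 0.9% in these data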;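 further: 0% = DMSO-only wells and 100% = 3 µM delta7-dafachronic acid wells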
hgDAF12 agonist = agonists of H. glycines DAF-12 nuclear receptor; actives 1.8% (n = 370,000); activation, % at 6.8 µM; HEK293 GAL4-hgDAF12 UAS-luciferase reporter, agonist luminescence; normalized to butyrate control; AID 687014;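 active means activation above a cutoff set at the mean of all screened compounds plus 3 SD, cut at about 10% in these data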;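 further: 0% = DMSO wells and 100% = sodium butyrate wells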
DAX1 inh-2 = inhibitors of human orphan nuclear receptor DAX1 (NR0B1). inhibition, % at 6.75 µM. actives 0.99% (n = 340,000). P51843. HEK293 Gal4-DAX1 luciferase reporter, luminescence. AID 504766;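 active means inhibition above the mean over all tested compounds plus 3 SD, cut at about 4.2% in these data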;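 further: 0% = DAX1-transfected cells with DMSO and 100% = empty-vector control cells with DMSO; inhibition shows as a rise in luminescence from relieved DAX1 repression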
Target sequence (P51843 207-470 limits assumed): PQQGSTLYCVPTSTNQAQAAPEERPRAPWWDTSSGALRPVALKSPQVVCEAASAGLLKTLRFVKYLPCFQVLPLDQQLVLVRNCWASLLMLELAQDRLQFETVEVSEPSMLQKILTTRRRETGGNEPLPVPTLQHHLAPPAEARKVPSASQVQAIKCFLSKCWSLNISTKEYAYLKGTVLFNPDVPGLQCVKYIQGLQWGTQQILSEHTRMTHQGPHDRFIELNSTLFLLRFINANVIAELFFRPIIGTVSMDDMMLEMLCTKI
DAX1 conf = NR0B1 (human) inhibition, confirmation. shares compounds with DAX1 inh-1. HEK293T StAR-promoter luciferase reporter, SF-1/DAX-1 repression. inhibition, % at 6.8 µM. actives 87% (n = 2,400). AID 652134;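 active means inhibition above the average of every tested compound plus 3 SD, cut at about 3.8% in these data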;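 further: 0% = DAX-1 cells with DMSO and 100% = no DAX-1 control cells with DMSO; active compounds raise luminescence by relieving repression of the StAR reporter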
SF1 mutant ctr = nonselective inhibitor or artifact in SF-1 mutant DAX1 counter-screen; shares compounds with DAX1 inh-1; HEK293 StAR-luciferase, SF-1 AF2 mutant, luminescence; inhibition, % at 6.8 µM; actives 78% (n = 2,400); AID 652136;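 active means inhibition above the mean of all tested compounds plus 3 SD, cut at about 3% in these data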;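 further: 0% = DAX-1 transfected cells with DMSO and 100% = cells without DAX-1 with DMSO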
LXRb hcDAF ctr = counter-screen for hcDAF-12 agonists: agonists of human LXR-beta; shares compounds with hcDAF-12 act; HEK293 Gal4-LXR tk-luc reporter, luminescence, 24 h; normalized: DMSO 0%, positive control 100%; activation, % at 6.8 µM; 3,400 tested, under 10 active; AID 743027;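 active means mean percent activation of the reporter above a cutoff set as the average over tested compounds plus their standard deviation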
hcDAF12 ag = hcDAF-12 agonism, confirmation assay. shares compounds with hcDAF-12 act. HEK293 hcDAF-12 lit1-tk-luc reporter, luminescence; % of Δ7-dafachronic acid response. activation, % at 6.8 µM. actives 61% (n = 3,400);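 active means mean activation across triplicate tests above the threshold derived from the earlier primary screen, cut at about 5.5% in these data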;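 further: 0% = DMSO only wells and 100% = 3 µM Δ7-dafachronic acid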
hgDAF12 ag = hgDAF-12 agonism, confirmation assay | AID 743050 | HEK293 GAL4-hgDAF12 luciferase reporter, agonist mode; percent of butyrate response | activation, % at 6.8 µM | shares compounds with hgDAF12 agonist | actives 80% (n = 3,300);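 active means mean activation over triplicate wells above the hit cutoff derived from the earlier primary screen, cut at about 11% in these data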;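 further: 0% = DMSO low control and 100% = 2 mM sodium butyrate high control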
LXR ag 2 = activates human LXR-beta, counter-screen for DAF-12 agonists; shares compounds with hgDAF12 agonist; HEK293 Gal4-LXR luciferase reporter, 24 h; activation, % at 6.8 µM; 3,300 tested, under 10 active; AID 743051;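 active means mean activation of the triplicate above a set limit carried over from the primary screen, none filed active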
Starred values were filed as active, the others as inactive; . = not tested or not shown. An excerpt weighted towards active compounds, which were near 4.5% of everything screened.

SMILES	hcDAF-12 act	DAX1 inh-1	GAA850 FXN act	ssDAF12 agonist	hgDAF12 agonist	DAX1 inh-2	DAX1 conf	SF1 mutant ctr	hgDAF12 ag	LXR ag 2	others
O=C(Nc1ccc2sccc2c1)c1ccc(Cl)s1	15*	9.0*	5	1.4*	21*	2	20*	11*	23*	1	LXRb hcDAF ctr=2;hcDAF12 ag=12*
COc1ccccc1C(=O)NNC(=O)c1ccccc1[N+](=O)[O-]	3	0	-1	-1	-2	0	.	.	.	.
C/C(C=NNC(=O)CSc1nnc(-c2ccccc2)n1-c1ccc(C)cc1)=C\c1ccco1	-2	0	.	-1	-1	.	.	.	.	.
O=[N+]([O-])c1ccccc1OCCCn1cnc2ccccc21	0	5.5*	6	-1	17*	2	7.2*	4.3*	16*	1
Cc1ccc2nc(-c3ccccc3N)[nH]c2c1	9.2*	5.1*	3	1	22*	-1	14*	5.9*	19*	1	LXRb hcDAF ctr=2;hcDAF12 ag=10.0*
C=CC[C@H]1c2ccccc2[C@H]2N3N=Cc4ccccc4[C@H]3[C@H](CCCC)C(=O)N2N1C(=O)c1ccccc1	2	-2	.	-2	-1	.	.	.	.	.
CCCC(=O)N1CCCC(c2cc(C(=O)Nc3ccc4c(c3)OCO4)no2)C1 (configuration not stated)	3	4.7*	3	-1	18*	.	4.4*	2	13*	1
Cc1ccc(C(=O)C(C)OC(=O)c2ccccc2[N+](=O)[O-])cc1 (configuration not stated)	4	6.1*	6	0	18*	1	15*	9.8*	15*	1
CCn1c2c(n(C(C)=O)c1=O)C[C@@H](c1ccccc1)[C@@H](C)[C@@H](C(=O)N1CCCC1)C2	0	1	.	-1	-1	.	.	.	.	.
COc1cccc(CNc2ccc(Br)cn2)c1O	6.8*	4.5*	3	1.1*	19*	1	12*	6.1*	18*	1	LXRb hcDAF ctr=1;hcDAF12 ag=6.0*
COc1ccc(S[C@]2(C(=O)N3CCOCC3)CC(=O)N(c3ccccc3)[C@@H]2c2ccc(OC)cc2)cc1	-1	-1	.	-1	2	.	.	.	.	.
CCOC(=O)CSc1nc2cc(OC)ccc2cc1C#N	7.2*	4.8*	7	1	13*	2	15*	8.1*	20*	1	LXRb hcDAF ctr=1;hcDAF12 ag=5
FC(F)(F)Oc1cccc(Cn2ccc3ccc(-c4ccc5ccn(Cc6ccccc6)c5c4)cc32)c1	1	0	.	-1	1	.	.	.	.	.
CCn1c(COc2ccccc2)nnc1SCC(=O)Nc1ccc(Oc2ccccc2)cc1	0	-1	.	-2	-1	.	.	.	.	.
OCCN1CCN(c2cnc(-c3ccsc3)cn2)CC1	5	5.9*	3	1	17*	.	10.0*	6.2*	13*	1
CCc1nc2oc3ccccc3c(=O)c2c(=O)n1CCOC	3	1	1	0	0	1	.	.	.	.
CC(C)Oc1cccc(C(=O)NC2=NCCS2)c1	1	5.0*	5	0	15*	1	5.9*	4.1*	11*	0
COc1cccc(CNc2ncc(Br)cc2Br)c1O	-1	1	4	-1	5	2	.	.	.	.
O=C(CC1CCCC1)N1CC[C@H]2[C@H](CCCN2Cc2ccc(F)cc2)C1	0	-1	.	-2	3	.	.	.	.	.
